The panel holds about 79,000 compounds, 15% with a hit somewhere; the sample as a whole holds those more often. Unmarked numbers belong to inactive results. Active and inactive are the calls of the source. Rule as the data show it: active = growth inhibition above about 70%; inactive = the rest.
Assays:
[1] = NCI Yeast Anticancer Drug Screen. Data for the rad50 strain (AID 155);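 also: 0% = growth of vehicle-only cultures of the same strain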; settings: S. cerevisiae rad50 strain growth inhibition; at 50.0 µM; active compounds read high
In short: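 Growth of the mutant yeast was measured after compound exposure and referenced to vehicle-treated cultures.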

[2] = NCI Yeast Anticancer Drug Screen. Data for the mec2-1 strain (AID 157); settings: S. cerevisiae mec2-1 strain, at 50.0 µM, active compounds read high
In short: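 Cells of the genetically defined mec2-1 yeast strain are incubated with test compound. Inhibition of growth is calculated against vehicle-treated controls.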

[3] = NCI Yeast Anticancer Drug Screen. Data for the sgs1 mgt1 strain (AID 161);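 also: 0% = growth of cultures given vehicle only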; settings: S. cerevisiae sgs1 mgt1 strain, at 50.0 µM, active compounds read high
In short: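 Mutant yeast exposed to compound; growth scored against vehicle-only wells.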

[4] = NCI Yeast Anticancer Drug Screen. Data for the cln2 rad14 strain (AID 165);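 also: 0% = growth equal to vehicle treated cultures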; settings: S. cerevisiae cln2 rad14 strain, at 50.0 µM, active compounds read high
In short: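 The screen exposed genetically defined yeast (cln2 rad14) to test compounds and scored growth inhibition relative to vehicle-treated controls.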

[5] = NCI Yeast Anticancer Drug Screen. Data for the bub3 strain (AID 167); settings: S. cerevisiae bub3 mutant strain, at 50.0 µM, active compounds read high
In short: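 Whole-cell yeast assay. The mutant strain was incubated with compounds, and growth inhibition was determined by comparison with vehicle-treated cells.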

[6] = NCI Yeast Anticancer Drug Screen. Data for the mlh1 rad18 strain (AID 175); settings: S. cerevisiae mlh1 rad18 strain growth inhibition; at 50.0 µM; active compounds read high
In short: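 Compound-treated yeast growth, normalised to vehicle controls. Strain bears defined DNA repair mutations.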

SMILES	growth inhibition [1] [%]	growth inhibition [2]	growth inhibition [3] [%]	growth inhibition [4]	growth inhibition [5]	growth inhibition [6]
COC(=O)CCc1ccc(N)cc1	4.85	-2.95%	9.5	-4.3%	-2.1%	2.9%
CCC(Cc1cnc2nc(N)nc(N)c2n1)c1ccc(C(=O)NC(CCC(=O)O)C(=O)O)cc1 (stereo not drawn)	-9.3	18.9%	1.8	-12.2%	-22.8%	-14.5%
C/C(=C1/N=C(c2ccccc2)OC1=O)c1ccccc1	39.5	70% (active)	65.4	75.7% (active)	94.6% (active)	80.5% (active)
CC1(C(=O)N2c3ccccc3C=CC2C#N)CC2C=CC1C2 (stereo not drawn)	-19.9	4.6%	1.9	7.6%	-2.4%	-15.9%
CC(C)C1OC2(C)OC(=N)C1(C#N)C(C#N)(C#N)C2C (stereo not drawn)	-0.75	2.2%	-18.5	-10.7%	-17.5%	-13.8%
COCCCNC(=O)c1nc2ccccc2c(=O)n1NC(=O)Cc1ccccc1	-14.1	-19.8%	7	4.35%	0.3%	-7.75%
c1ccc(N=C(Nc2ccccc2)N2CCCC2)cc1	-33.2	-13.6%	-28.1	5.7%	-19.8%	-19.4%
O=C1CSC(c2cccc(Cl)c2)N1N1C(=O)CSC1c1cccc(Cl)c1 (stereo not drawn)	6.3	19.4%	-7.15	-0.6%	2.05%	13.4%
N#CCCN(c1ccc(C=Nc2cccc([N+](=O)[O-])c2)cc1)S(=O)(=O)c1ccccc1	0.75	5.65%	14.7	8.1%	-1%	14.4%
c1ccc(Nc2nnc(-c3nsc4ccccc34)o2)cc1	-34.5	-40.9%	-42.8	-1.4%	-31.9%	-35.9%
N#C/C(=C\c1cccs1)C(N)=S	6.85	-18.6%	-6.45	-31.2%	-9.1%	1.65%
O=S(=O)(c1ccccc1)N1CCC1c1ccccc1 (stereo not drawn)	-11.3	-3.9%	-8.8	21.9%	9.3%	0.8%
O=C(Nc1ccc(Br)cc1)C(=O)C(C(=O)c1ccc(Cl)c(Cl)c1)C1OC(=O)c2ccccc21 (stereo not drawn)	59.1	42.5%	36.6	64.5%	47.3%	36.7%
CCOc1ccccc1NC(=S)NC(=O)CCc1ccccc1	-12.9	14.2%	41.9	-35%	31.6%	21.8%
S=c1nc[nH][nH]1	21.5	-3.7%	15.6	-8.65%	1.4%	21.6%
O=S(=O)(O)Cc1cccc2ccccc12	38	6.7%	11.8	-17.6%	-2.65%	22.6%
Cc1ccc(O)c(C2CC(C#N)CCN2C)c1 (stereo not drawn)	-0.65	-12.2%	-16.5	-6.35%	-18.9%	-7.3%
c1ccc(CNC2CC3CCC2C3)cc1 (stereo not drawn)	-17.6	-5.5%	-10.8	-5.15%	-16.4%	-1.3%
O=Ic1ccccc1	16.6	0.2%	1.5	10.9%	-0.3%	-8.8%
NC(=O)c1cn2ccccc2c1[N+](=O)[O-]	8.25	27.6%	3.35	-20.2%	2.8%	5.2%
CSc1nc(C=O)nc(SC)n1	1.25	-12%	9.1	-11.3%	3.45%	-17.1%
Cn1ccnc1SC(=O)C(Cl)(c1ccccc1)c1ccccc1	-13.2	5.85%	-0.8	-18.4%	0.35%	5.45%

SMILES	growth inhibition [1] [%]	growth inhibition [2]	growth inhibition [3] [%]	growth inhibition [4]	growth inhibition [5]	growth inhibition [6]
CCCCCCCCCCCC(=O)C1=C(O)C(O)CCC1=O (stereo not drawn)	-1.35	-4.7%	-6.55	-50%	-7.4%	-16.9%
Cn1ccc2c3ccn(C)c3ccc21	-15.8	9.4%	-5.25	56.7%	-19.9%	23.1%
CS(=O)(=O)Oc1ccccc1OS(C)(=O)=O	7.95	8.85%	-14.3	-27.1%	2.6%	-9.65%
CC(C)=C1C2C=CC1C(CO)C2CO (stereo not drawn)	9.8	-4.4%	-3.95	-64%	2.2%	10.8%
O=C(/C=C/c1ccc(O)cc1)OCC1OC(Oc2cc(O)c3c(c2)OC(c2ccc(O)cc2)CC3=O)C(O)C(O)C1O (stereo not drawn)	9.35	-7.45%	9.6	-16.1%	14.3%	5.1%
Cc1nc(C)c(N2CCN(C#N)CC2)c(=O)[nH]1	-52.6	-23.6%	-29.1	0.35%	-11.7%	-40.2%
O=c1n(-c2ccccc2)c(=O)n2n1C1C=CC2C23C=CC12CCCC3 (stereo not drawn)	13.8	7.85%	9.05	12%	26.2%	22.8%
CCC(C)(O)Cc1ccccc1Cl (stereo not drawn)	30.1	24.1%	21.9	17.1%	7.2%	11.8%
CC1(C)COC(c2ccccc2Cl)OC1	20.1	9%	-0.45	-24.6%	0.7%	18.6%
CCCCOC(=O)OCCOCCOC(=O)OC(C)C(=O)OCCCC (stereo not drawn)	-16.9	-22.4%	-10.2	-21.3%	1.7%	10.8%
CC(C)NC(=O)OCCN=c1c2ccccc2ccc2ccccc12	53.3	49.8%	65.9	22.7%	60.1%	38.9%
CCCc1nnnn1C12CC3CC(CC(C3)C1)C2	30.6	18.8%	2.15	2.2%	18.3%	28.1%
NCc1cnccn1	-7.05	10.6%	-4.65	8.45%	1.1%	-1.85%
COc1ccc(-c2cc(-c3ccc(Cl)cc3)on2)cc1	-15.1	11.2%	-4.55	-35.8%	10.6%	-11.4%
CN(C)C1=NC(NCc2ccccc2)(N(C)C)OC(N(C)C)=N1 (stereo not drawn)	1.95	4.9%	0.55	8.7%	13.7%	15.5%
CCOC(=O)c1c(Nc2ccc(OC)cc2)n[nH]c1C	-7.85	-34.3%	15.6	9.6%	8.65%	-8.65%
CC(=O)NC1CCCC(CC2CCCCC2)C1 (stereo not drawn)	18.4	0.45%	-7.8	-56%	17.6%	-14.9%
O=C(CCCCCC(=O)NO)NO	-0.8	-6.05%	-7.2	-20.3%	-9.4%	-1.55%
CC(C)(C)OC(=O)[N+](=N)C(=O)C1CCC(=O)N1C(=O)OCc1ccccc1 (stereo not drawn)	-27.7	-33.6%	-23.4	-11.4%	-1.9%	-20%
Cc1c(N)cc2c(c1N)C(C)(C)CC2(C)C	1.35	-2.2%	-0.4	-6.35%	11.1%	-4.6%
COc1ccc(NC2=CC(=O)c3ccccc3C2=O)cc1	0.4	5.55%	4.1	-35%	18.2%	-7.1%

From PubChem BioAssay (NCI)
